Source: PubChem
G9a block – G9a (human) methyltransferase inhibition | Q96KQ7 | G9a H3K9 monomethylation, AlphaScreen, 2 h | Potency, µM (top dose mostly 102 µM), inactives show at the top dose activity, negative = inhibition, usual class: inhibitors | actives 8.8% (n = 350,000) | AID 504332; note: % is set by controls: 0 for no effect and ±100 for the full control effect; nearly all actives have a fitted effect of over 75% in size
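Signal arises when biotinylated H3K9 peptide, once monomethylated, bridges streptavidin donor and antibody-captured acceptor beads. Enzyme at 20 nM was preincubated 15 min with test compounds; peptide 500 nM and SAM 20 uM then reacted for 2 h.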
PLK1 PBD inh – inhibitors of human PLK1 polo-box domain binding; P53350; Plk1 PBD binding of FITC phosphopeptide, fluorescence polarization; Potency, µM, for the others: max response, negative = inhibition, actives largely listed as inhibitors; actives 2.8% (n = 360,000); AID 720504; note: series mostly up to about 57 µM; % is set by controls: 0 for no effect and ±100 for the full control effect; nearly all actives have a fitted effect of over 65% in size
Target sequence (P53350 whole entry, looked up, the tested form may be a part): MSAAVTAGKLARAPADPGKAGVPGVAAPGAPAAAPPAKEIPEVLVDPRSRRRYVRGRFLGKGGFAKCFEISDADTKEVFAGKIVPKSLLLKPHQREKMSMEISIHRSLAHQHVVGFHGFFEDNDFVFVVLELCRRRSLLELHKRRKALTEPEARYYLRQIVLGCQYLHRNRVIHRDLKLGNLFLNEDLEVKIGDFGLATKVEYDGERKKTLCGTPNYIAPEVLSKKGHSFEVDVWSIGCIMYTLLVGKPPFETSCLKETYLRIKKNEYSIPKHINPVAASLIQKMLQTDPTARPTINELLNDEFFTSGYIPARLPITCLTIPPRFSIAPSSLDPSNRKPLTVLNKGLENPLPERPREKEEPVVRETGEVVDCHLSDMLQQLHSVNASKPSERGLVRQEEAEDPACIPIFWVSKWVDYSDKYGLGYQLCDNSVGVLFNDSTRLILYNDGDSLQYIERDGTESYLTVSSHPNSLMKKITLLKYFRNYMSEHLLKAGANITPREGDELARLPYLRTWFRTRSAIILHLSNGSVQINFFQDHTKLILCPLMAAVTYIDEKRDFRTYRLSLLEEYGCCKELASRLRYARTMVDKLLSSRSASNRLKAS
JMJD2A Tudor – JMJD2A Tudor domain (human) inhibition. Potency, µM (titrated, usually from 114 µM), inactives show at the highest dose activity change, negative = inhibition, hits mostly inhibitors. actives 4.4% (n = 390,000). AlphaScreen JMJD2A-Tudor / H3K4me3 peptide binding; note: % is set by controls: 0 for no effect and ±100 for the full control effect; nearly all actives have a fitted effect of over 50% in size
BAZ2B block – blocks human BAZ2B; AlphaScreen BAZ2B-H3K14Ac peptide displacement; Potency, µM (top dose mostly 114 µM), without a hit: top-dose activity change, negative = inhibition, actives largely listed as inhibitors; Q9UIF8; actives 4.4% (n = 360,000); AID 504333; note: % is set by controls: 0 for no effect and ±100 for the full control effect; nearly all actives have a fitted effect of over 60% in size
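Complex of BAZ2B and biotin-H3K14Ac (50 nM apiece) forms over 30 min at RT, then faces library compounds up to 110 uM for another 30 min; AlphaScreen beads added, 20 min dark incubation, luminescence read.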
Sfp PPTase inh – blocks B. subtilis Sfp PPTase activity. Biochemical Sfp PPTase activity, qHTS. Potency, µM, for the others: largest response in the series, negative = inhibition, most hits filed as inhibitors. actives 3.5% (n = 310,000). AID 1490;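 note: the enzyme is Sfp with the accession as filed and its product quenches rhodamine fluorescence; 0% = enzyme reaction without inhibitor and -100% = no enzyme wells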
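With Hepes-Na pH 7.6 buffer containing 10 mM MgCl2, Sfp (15 nM) modified BHQ-2-YbbR (12.5 uM) using rhodamine-CoA (5 uM). Two reads 30 minutes apart at 525/598 nm yielded each well's rate.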
HP1b binding inh – inhibitors of HP1-beta chromodomain binding to methylated histone tails; actives 0.56% (n = 390,000); P83916; AID 540317; AlphaScreen HP1-beta / biotin-H3K9me3 peptide binding; Potency, µM (titrated, usually from 114 µM), for the others: top-dose activity change, negative = inhibition, usual class: inhibitors; note: nearly all actives have a fitted effect of over 70% in size
Target sequence (P83916 whole entry, looked up): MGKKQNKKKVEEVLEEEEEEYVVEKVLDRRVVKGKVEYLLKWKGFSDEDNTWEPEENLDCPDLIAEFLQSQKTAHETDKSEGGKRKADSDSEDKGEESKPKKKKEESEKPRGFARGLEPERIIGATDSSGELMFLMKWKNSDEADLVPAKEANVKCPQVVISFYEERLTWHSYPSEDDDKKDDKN
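Compound inhibition of the preformed complex between 50 nM HP1-beta and 50 nM biotinylated H3K9me3 peptide was read by AlphaScreen. Buffer was PBS pH 7.4 with 0.01% Tween-20. Incubations ran 30 min at room temperature, with 10 ug/mL donor/acceptor beads.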
* marks the source's active call; other numbers are inactive results; ? = inconclusive; / = not tested or not shown; [ ] = another dose, or the depositor's remark. An excerpt weighted towards active compounds, which were near 12% of everything screened. Calls come from the whole dose curve; as a rule, active = well fitted curve in the direction sought with a large enough effect; inconclusive = small, poorly fitted or top-dose-only effect, or another doubt; inactive = no such curve, though single readings can be large; an effect the other way counts as inactive or inconclusive. Potency is the fitted concentration of half-maximal effect.

SMILES	G9a block	PLK1 PBD inh	JMJD2A Tudor	BAZ2B block	Sfp PPTase inh	HP1b binding inh
CC1(C)CC(Cc2nc(=S)[nH][nH]2)C(=O)O1 (stereo not given)	1.78µM*	3.9%	50.1µM*	?	20µM*	24.4%
Cc1c(C2=CCN(S(=O)(=O)c3ccc(CC(C)C)cc3)CC2)c2ccccc2n1CC(=O)N1CCCC1	?	/	-26.2%	-25.1%	/	18.9%
O=C(Nc1ccccc1N1CCCC1)c1ccccc1Cl	39.8µM*	-11.0%	-21.2%	?	12.2%	23.8%
COc1ccccc1Nc1nc(N)nc(CN2CCN(Cc3ccc4c(c3)OCO4)CC2)n1	16.6%[12.7 µM]	7.3%	-17.9%	?	?	20.6%
Cc1n[nH]c(=O)c2c(NC(=O)CSc3ccccc3Cl)oc(C)c12	31.6µM*	?	-17.9%	13.0%	/	-0.1%
CCC(CC)C(=O)Nc1cc(OC)c(OC)cc1C(=O)O	-26.0%[59 µM]	18.9µM*	-28.2%[11.4 µM]	-29.2%	10.2%	5.2%
CC(=O)N1CCN(S(=O)(=O)c2cccc(C(=O)Nc3ccccc3N3CCCC3)c2)CC1	7.4%[0.501 µM]	-10.5%	-15.8%	3.0%	/	33.7%
CN1C(=O)/C(=C\c2ccccc2OCc2ccccc2)SC1=S	-10.6%	1.6%	-22.4%	-6.0%	-2.2%	1.0%
O=C(Cn1nnc(-c2ccc(Cl)cc2)n1)N1CCN(C(=O)c2ccco2)CC1	24.0%[12.7 µM]	7.4%	-1.0%	12.1%	/	42.5%
CC(C)n1c(=S)[nH]c2ccccc21	?	25.1µM*	79.4µM*	-21.8%	79.4µM*	-18.6%
O=C(CCNS(=O)(=O)c1ccc2c(c1)CCN2C(=O)C1CC1)Nc1ccc(F)cc1F	1.3%[59 µM]	/	-8.1%	2.7%	/	28.8%[57 µM]
COC(=O)c1sccc1NC(=O)c1cc(-c2ccc(C)cc2)nc2ccccc12	/	-0.8%	3.4%	3.5%	4.6%	33.8%
CCC(C)NC(=O)C(=O)NCC1CCCN1CC (stereo not given)	-7.5%[59 µM]	0.9%	2.9%	-14.9%	18.1%	50.8%
O=C1CC(c2ccccc2)CC(=O)C1CS(=O)(=O)c1ccccc1 (stereo not given)	3.16µM*	-25.4%	-20.1%	-32.2%	-51.4%	44.8%
O=C(O)c1cccc(N/N=C/c2cccnc2)c1	28.2µM*	-11.9%	-17.1%	-13.2%	23.2%	18.5%
CCOC(=O)C1(CC2CCCCO2)CCN(C(=O)Nc2ccc(SC)cc2)CC1 (stereo not given)	7.1%	-10.1%	-31.9%	-16.1%	14.8%	17.5%
CC(=O)Oc1ccc(/C=C2/C(=O)N(c3ccccc3)N=C2C)cc1	?	2.12µM*	?	?	-10.2%	-26.0%[57 µM]
CCN1CCN(Cc2cccc(Oc3ccc(Cl)cc3)c2)CC1	?	-6.4%	-31.4%	79.4µM*	?	12.0%
COc1ccc(C(C[N+](=O)[O-])c2c(C)cc3ccccn23)cc1 (stereo not given)	35.5µM*	-13.1%	?	?	5.6%	-16.8%
COc1ccc(NC(=O)c2ccc(S(=O)(=O)C(F)F)cc2)c(OC)c1	37.6%	-0.5%	-18.5%	9.5%	6.4%	19.8%
CCN(CC)c1ccc(NC(=O)c2ccc(=O)[nH]c2)cc1S(=O)(=O)Nc1ccccc1OC	2.51µM*	4.74µM*	?	/	14.1µM*	?
CCOc1ccccc1C1CC(=O)Nc2c1c(=O)n(C)c1ncnn21 (stereo not given)	?	/	-5.6%	-12.6%	/	1.2%
Cc1ccc(C)c(-c2csc(-c3c(N)c(C(=O)c4ccc5c(c4)OCO5)n4ccccc34)n2)c1	24.1%[59 µM]	/	-10.4%	8.7%	/	43.8%
CCCCC1=CC2=CC(=O)C(C)(OC(=O)CC)C(=O)C2=CN1CCCCO (stereo not given)	8.5%[59 µM]	-24.1%	-12.1%	-23.1%	22.2%	12.0%
CCCC(=O)N(Cc1cc(=O)[nH]c2ccccc12)c1cccc(C)c1	28.2µM*	-23.1%	?	-5.4%	-14.9%	-9.5%
SMILES	G9a block	PLK1 PBD inh	JMJD2A Tudor	BAZ2B block	Sfp PPTase inh	HP1b binding inh
COc1ccc(C2=NS(=O)(=O)N(C)C(C(=O)Nc3ccc(OC(F)(F)F)cc3)=C2)cc1	14.1µM*	/	-33.4%	-33.9%	/	4.9%
O=C(/C=C/c1cccc(Cl)c1)N1CCC(Cc2ccccc2)CC1	37.4%[59 µM]	0.6%	26.7%	16.1%	-30.7%	87.8%
Cc1ccnc(SCc2cc(=O)c(OC(=O)c3cc([N+](=O)[O-])ccc3Cl)co2)n1	?	23.8µM*	?	-36.3%	-11.1%	3.7%
FC(F)(F)c1cccc(N2CCN(Cc3nnc(-c4ccc5c(c4)OCO5)o3)CC2)c1	1.6%[59 µM]	/	?	-37.2%	/	35.3%
O=C(O)c1ccc(NCc2nc3ccccc3n2Cc2ccccc2)cc1	0.7%	-3.4%	-9.1%	50.1µM*	17.7%	39.0%
O=C(c1ccncc1)N1CCN(CCc2ccccc2)CC1	25.7%	-5.2%	-7.9%	-2.7%	9.0%	52.3%
COc1ccc(CNC(=O)c2sc3nc4n(c(=O)c3c2C)CCC4)cc1	-37.9%[59 µM]	/	-29.6%	-20.7%	/	-6.3%
Cc1cc(C)c(S(=O)(=O)N2CCN(Cc3ccc4c(c3)OCO4)CC2)cc1C	-7.2%[59 µM]	/	-21.3%	-8.7%	/	0.7%
COC(=O)c1c(NC(=O)c2cc(=O)c3ccc(C)c(C)c3o2)sc2c1CCCC2	5.6%[59 µM]	/	-9.7%	-8.7%	/	43.4%
COc1ccccc1-c1cncc(NC(C)=O)n1	/	-9.5%	/	/	/	/
Cn1c(NC(=O)c2ccccc2)c(-c2ccccn2)c(=O)c2ccccc21	?	-6.8%	31.6µM*	8.1%	-2.8%	6.8%
Cc1ccc(-n2nc(CO)c(C(=O)NC(C)c3ccccc3)n2)cc1C (stereo not given)	7.7%[59 µM]	/	-15.1%	0.9%	/	30.8%
Cc1cc(C)c2oc(-c3ccc(C)c(NC(=S)NC(=O)c4cccs4)c3)nc2c1	4.6%[12.7 µM]	-7.2%	-20.3%	-29.2%	-9.8%	30.2%
CC(=O)c1ccc(NC(=O)c2ccc(-c3ccc(Cl)cc3)o2)cc1	?	/	-16.3%	-22.1%	/	21.6%
COc1ccccc1-n1c(SCC(=O)O)nc2c(sc(=S)n2-c2ccc(C)c(C)c2)c1=O	?	-9.8%	-21.0%	-13.1%	-3.5%	-2.7%
Cn1c2ccc(F)cc2c2nnc(SCCN3CCOCC3)nc21	50.1µM*	?	0.4%	-1.2%	?	51.6%
Fc1ccc([C@@H]2CCNC[C@H]2COc2ccc3c(c2)OCO3)cc1	23.8µM*	-4.1%	?	?	-8.1%	?
Oc1c(Br)cc(Br)cc1CNc1ccccn1	16.2%[12.7 µM]	-20.4%	14.4%	-3.5%	8.1%	25.2%[57 µM]
Oc1ccc2ccccc2c1C=Nc1ccccc1Br	/	-23.5%	?	?	-17.6%	?
CC(CSC(=O)c1ccccc1)C(=O)N1c2ccccc2CC1C(=O)O (stereo not given)	/	-13.8%	/	/	/	/
O=C1c2ccccc2C(=O)N1CSc1nnc(Nc2ccccc2F)s1	10µM*	-20.2%	-15.5%	-14.5%	5.1%	19.2%
Cc1cc(C(=O)O)ccc1N=Cc1c(O)ccc2ccccc12	2.51µM*	?	?	-6.7%	-1.0%	0.8%
